Measured values from ChEMBL document CHEMBL3433997, “St. Jude Leishmania screening dataset” (2016).
Several values for one entry are separate records, joined by “and”; a condition that tells them apart may be missing. Equal values may be shown once.

Experiments:
Assay type in all cases: functional
[1] = target: Solute carrier family 2, facilitated glucose transporter member 1 (Homo sapiens) (UniProt P11166); experiment: ST_JUDE_LEISH: Cytotoxicity at 2uM final concentration against transgenic Leishmania Mexicana promastigotes LmGLUT1 that are glucose transport deficient and complemented with the human glucose transporter GLUT1. Activity is measured by DNA content using SYBR green in vitro
Chain of Solute carrier family 2, facilitated glucose transporter member 1 (Homo sapiens) (P11166 whole entry): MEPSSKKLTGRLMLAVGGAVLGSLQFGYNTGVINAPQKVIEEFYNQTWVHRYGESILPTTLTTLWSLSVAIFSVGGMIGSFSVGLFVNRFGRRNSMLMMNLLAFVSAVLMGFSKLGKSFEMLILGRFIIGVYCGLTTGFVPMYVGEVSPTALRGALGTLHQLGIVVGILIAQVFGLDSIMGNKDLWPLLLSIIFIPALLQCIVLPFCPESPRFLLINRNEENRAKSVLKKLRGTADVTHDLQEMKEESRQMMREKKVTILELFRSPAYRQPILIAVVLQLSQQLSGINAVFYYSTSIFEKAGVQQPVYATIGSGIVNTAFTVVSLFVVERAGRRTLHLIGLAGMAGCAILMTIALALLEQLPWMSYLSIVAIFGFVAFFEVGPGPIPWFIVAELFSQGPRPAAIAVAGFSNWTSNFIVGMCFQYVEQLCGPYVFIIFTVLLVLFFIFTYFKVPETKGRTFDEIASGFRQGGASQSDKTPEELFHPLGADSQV

[2] = target: Hexose transporter 1 (Plasmodium falciparum) (UniProt O97467); experiment: ST_JUDE_LEISH: Cytotoxicity at 2uM final concentration against transgenic Leishmania Mexicana promastigotes LmPfHT that are glucose transport deficient and complemented with the Plasmodium falciparum hexose transporter. Activity is measured by DNA content using SYBR green in vitro
[3] = target: Glucose transporter (Leishmania mexicana) (UniProt O61059); experiment: ST_JUDE_LEISH: Cytotoxicity at 2uM final concentration against transgenic Leishmania Mexicana promastigotes LmGT2 that are glucose transport deficient and complemented with the L. Mexicana glucose transporter 2. Activity is measured by DNA content using SYBR green in vitro

SMILES	inhibition [1]	inhibition [2]	inhibition [3]
CCOc1ccc(S(=O)(=O)N(C)c2ccc(OCC(=O)Nc3nccs3)cc2)cc1	5.83%	0.61%	1.43%
Cc1c(CNCCCNc2nc3ccncc3[nH]2)sc(Br)c1Br	6.56%	-2.83%	4.11%
CC(=O)Nc1csc(-c2cnc(/C=C(\C)C[C@@H]3OC[C@H](C[C@@H]4O[C@H]4[C@@H](C)[C@H](C)O)[C@@H](O)[C@H]3O)o2)c1	3.6%	4.42%	2.39%
CC1C(c2cccc(Cl)c2)OCC(C)(C)N1C(=O)CCN1CCCCC1 (stereo unspecified)	-1.47%	-0.69%	-1.56%
CCc1nc2c(cnn2CC)c(NC2CCOCC2)c1CNC(=O)c1ccoc1C	6.4%	6.38%	2.97%
O=C(NCCN1CCOCC1)c1ccc(CNC(=O)c2ccc(O)c(-c3ccc(Cl)c(Cl)c3)c2)cc1	1.82%	2.76%	1.84%
CC1=C(C(=O)OCCOCc2ccccc2)C(c2ccccc2C(F)(F)F)C(C(=O)OCCOCc2ccccc2)=C(C)N1	-0.46%	-0.98%	-2.95%
c1ccc2c(C3CCN(CCCCOc4ccc5c(c4)CCN(CC4CC4)CC5)CC3)c[nH]c2c1	70.5%	43.6%	6.07%
COc1cc2c(cc1S(=O)(=O)c1ccc(OCc3ccc(Cl)cc3)cc1)CCN(Cc1ccc(NC(C)=O)s1)CC2	4.82%	4.31%	-0.61%
CCC(C)CN1CCN(c2ccc(NC(=O)c3cccs3)cc2)CC1C (stereo unspecified)	0.37%	0.02%	1.01%
Clc1cccc(C=NNc2ccnc3cc(Cl)ccc23)c1	-1.51%	-2.17%	-3.26%
COc1ccc(NC(=O)[C@H](Cc2ccccc2)Nc2cc(C)nc(NCCN3CCCC3)n2)cc1	11.2%	9.21%	7.49%
NC(=O)c1cccc(-n2ccc3cc(CNC4Cc5ccccc5C4)ccc32)c1	21.9%	26.2%	8.72%
CCNC(=O)NC1CCN(Cc2c(-c3cccs3)nc3ccccc3c2C(=O)N[C@@H](C)C2CCCCC2)CC1	2.27%	0.77%	-0.86%
CCCCCCNC[C@@H](O)[C@H](Cc1ccccc1)NC(=O)c1cc(NCC)cc(N2CCCCS2(=O)=O)c1	1.43%	1.73%	5.06%
O=C(Nc1cccc(-c2cccc(F)c2)c1)C1CCN(Cc2ccc(O)cc2)CC1	2.54%	2.14%	2.19%

SMILES	inhibition [1]	inhibition [2]	inhibition [3]
COc1ccc2[nH]c(C(=O)Nc3cccc(-c4ccc(CN(C)C)cc4)c3)cc2c1	3.16%	1.78%	-0.5%
Fc1cccc(C=NNc2ccnc3cc(Cl)ccc23)c1	3.49%	4.64%	0.64%
CC1CCc2c(C(=O)Nc3c(F)cc(F)cc3Br)csc2C1 (stereo unspecified)	-0.18%	0.02%	-0.61%
Cc1cc(-c2cccc(CNC3CCN(C)CC3)c2)ccc1S(=O)(=O)NCc1ccccc1	4.02%	3.65%	4.62%
COc1cccc(CC(=O)N2CCC(n3c(C)nc4ccc(F)cc43)CC2)c1	2.08%	4.64%	2.33%
CC(C)n1cc2c(ccc3nc(N)nc(N)c32)n1	7.23%	17.1%	5.96%
CC(C)N1CCN(C(CN2CCN(CCCOc3ccc4nonc4c3)CC2)c2ccc(F)cc2)CC1 (stereo unspecified)	-0.47%	-1.18%	-1.91%
O=C(/C=C/c1ccc(Cl)c(Cl)c1)NCCCCCN1CCC(NC(=O)Nc2cc(F)ccc2F)CC1	2.34%	2.81%	6.16%
Cc1nn(-c2ccccc2)c2sc(C(=O)N(CCCN(C)C)c3nc(-c4ccccc4)cs3)cc12	1.15%	3.31%	0.07%
O=C(Nc1ccc(Cl)c(Cl)c1)Nc1ccc2nccc(N3CCNCC3)c2c1	-0.16%	0.06%	0.13%
COc1ccccc1CCNc1nc(C)cc(N[C@@H](Cc2ccccc2)C(=O)NCCCOC(C)C)n1	3.06%	3.2%	-0.1%
Cn1cnc(CCNC(=O)c2ccc(-c3cccc(-c4nc5cc(C(F)(F)F)ccc5[nH]4)c3)cc2)c1	4.83%	4.43%	5.89%
Cc1nc(-c2ccc(-c3ccc(C(=O)Nc4ccc(C(C)C)c(OCCN(C)C)c4)cc3)c(C)c2)no1	4.64%	2.76%	2.51%
C[C@H](CNc1ccnc(Nc2ccc3[nH]c(=O)[nH]c3c2)n1)c1ccccc1	-1.01% and -1.44%	-0.33% and -0.77%	-0.13% and 0.71%
CS(=O)(=O)c1ccc(CNCc2ccc(-c3cccc(-c4nc5cc(C(F)(F)F)ccc5[nH]4)c3)cc2)cc1	3.2%	3.79%	1.5%
Cc1nc(C(=O)N2CCCC[C@H]2CNC(=O)c2ccc(-c3ccc(N4CCCC4=O)cc3C)cc2)c(-c2ccc(F)cc2)s1	-1.91%	-0.31%	4.58%
